In PubChem BioAssay one finds composite z-score and z-score data, which are given here for five compounds.

Test [1] in a line: anti-His antibody binders, primary screen, artefact control for SMM control protein annotation, biochemical, small-molecule microarray, 635 nm fluorescence (AID 1128).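 Further: score merges feature fluorescence with signal-to-noise for each printed compound spot.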 The following applies: anti-His Alexa647 antibody binding, higher = more signal.
The test system of test [2] is Human papillomavirus type 1a E7 protein (residues 1-88). Kind of test: HPV1a E7 small-molecule binders, primary screen, biochemical, small-molecule microarray, residues 1-88, 635 nm (AID 1129). The following applies: small-molecule microarray binding, fluorescence 635 nm; higher = more signal.
Test [3] addresses Focal adhesion kinase 1 (Homo sapiens) (UniProt Q05397). The experiment in a line: small-molecule microarray binders of FAK, primary screen, biochemical, 635/667 nm fluorescence, BSA, DTT (AID 1130).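 Further: composite of spot emission at 667 nm and signal to noise over triplicate slides.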 The following applies: PTK2 binding, 635 nm fluorescence, higher = more signal.
Test [4] relates to Fibrinogen (Alexa647-labelled). The experiment in a line: fibrinogen binders on compound microarrays, profiling panel, artefact control for SMM control-protein annotation, biochemical, small-molecule microarray, 635/667 nm fluorescence (AID 1131).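 Further: z-score merges 667 nm fluorescence with per-spot signal-to-noise over triplicate slides.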 The following applies: fibrinogen-A647 binding fluorescence, higher = more signal.
The target in test [5] is Follistatin (Homo sapiens) (UniProt P19883). Kind of test: follistatin binders on small-molecule microarrays, primary screen, biochemical, small-molecule microarray, 635/667 nm fluorescence (AID 1132). The following applies: FST binding, 635 nm fluorescence, higher = more signal.
Test [6] addresses Fibroblast growth factor 2 (Homo sapiens) (UniProt P09038). Kind of test: FGF2 binders on small-molecule microarrays, primary screen, biochemical, small-molecule microarray, 635/667 nm fluorescence (AID 1133). The conditions noted are these: small-molecule microarray binding, FGF2, fluorescence 635/667; higher = more signal.
The nature of test [7]: mitochondrial membrane potential change in A549 cells, profiling panel, cell-based, JC-1 fluorescence, basal, 24 h, 100 nL (AID 1138).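 Further: A549 lung adenocarcinoma cells under basal conditions with no added stimulus; test concentration not given here.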 The following applies: higher = more signal.
In the next test the test system is Lefty1. The experiment in a line: Lefty1 binders on small-molecule microarrays, primary screen, biochemical, small-molecule microarray, 635/667 nm fluorescence (AID 1139). The conditions noted are these: small-molecule microarray binding, fluorescence 635/667; higher = more signal.
The subject of test [8] is wheat germ agglutinin (Triticum aestivum), Alexa647-labelled. Kind of test: wheat germ agglutinin binders on compound microarrays, profiling panel, artefact control for SMM control-protein annotation, biochemical, small-molecule microarray, 635/667 nm fluorescence (AID 1140).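 Further: score merges 667 nm feature emission with signal to noise over triplicate slides.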 The following applies: WGA-A647 binding, 635 nm fluorescence, higher = more signal.
In test [9] the target is Luciferin 4-monooxygenase (Photinus pyralis) (UniProt P08659). The experiment in a line: firefly luciferase enzyme inhibitors, primary screen, biochemical, luminescence, purified enzyme, 2006 set (AID 1141).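 Further: cell-free assay with purified firefly luciferase at 100 ng per well in PBS; test concentration not given here.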 The following applies: SteadyGlo luminescence, 30 min, higher = more signal, called active from +8 up or from −8 down.
Test [10] relates to Wnt5a (protein binding on small-molecule microarray). The experiment in a line: Wnt5a binders on small-molecule microarray, primary screen, biophysical, 635/667 nm fluorescence (AID 1142).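 Further: fluorescence read at 667 nm with signal to noise per printed feature.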 The following applies: 635 nm fluorescence, higher = more signal.
Test [11] can be described thus: cell viability in Huh7 cells, primary screen, cytotoxicity control for HCV replication inhibitor project, CellTiter-Glo luminescence, basal, 48 h (AID 1143).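 Further: Huh7 hepatoma cells carrying a hepatitis C replication reporter with no stimulus; test concentration not given here.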 The following applies: Huh7 HCV replicon, higher = more signal, called active from +8 up or from −8 down. A general note: Cellular ATP, detected with luciferase, serves as a proxy for viable cell number.
A short description of test [12]: P. aeruginosa biofilm formation inhibitors, primary screen, PAO1 strain, BacTiter-Glo luminescence, LB-PBS (AID 1144). The following applies: 12 h, higher = more signal.
Test [13] in a line: CREB reporter modulators without forskolin, primary screen, cell-based, PC12, CRE-LacZ reporter, unstimulated (AID 1145). The conditions noted are these: no forskolin, luminescence, 4.5 h, higher = more signal, called active from +8 up or from −8 down.
A short description of test [14]: CREB reporter modulators under forskolin, primary screen, cell-based, PC12, CRE-LacZ reporter, forskolin-stimulated (AID 1146).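 Further: PC12 cells with 6xCRE LacZ reporter stimulated by forskolin 10 µM; beta-galactosidase reporter signal reflecting CREB driven transcription.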 The conditions noted are these: luminescence, 4.5 h, higher = more signal, called active from +8 up or from −8 down.
Test [15] deals with Streptavidin (Streptomyces avidinii) (UniProt P22629). Kind of test: streptavidin binders on small-molecule microarray, primary screen, artefact control for SMM compound annotation, biophysical, 635/667 nm fluorescence (AID 1147).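 Further: signal reflects streptavidin binding to arrayed compounds as a control protein.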 The conditions noted are these: streptavidin binding, higher = more signal.
Test [16] is described as follows: small-molecule binders of probe aInhba, primary screen, biochemical, small-molecule microarray, 635/667 nm fluorescence (AID 1148).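 Further: score merges 667nm spot fluorescence with signal-to-noise for antibody binding to printed compounds.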 The following applies: higher = more signal.
Test [17] has as its target Torsin-1A (Homo sapiens) (UniProt O14656). Kind of test: torsin A binders from cell lysate, primary screen, small-molecule microarray, wild-type, 635/667 nm (AID 1149). The conditions noted are these: COS7 hTOR1A-WT lysate, 635 nm fluorescence, higher = more signal.
Test [18] shares this target. Kind of test: small-molecule binders of mutant TOR1A in lysate, primary screen, cell lysate, small-molecule microarray, COS7 lysate, 635/667 nm fluorescence (AID 1150).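 Further: score pools 667 nm emission and signal to noise measuring lysate protein binding.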 The conditions noted are these: COS7 hTOR1A mutant lysate, 635 nm fluorescence, higher = more signal.
Test [19] has as its system Sonic hedgehog protein (Shh). The experiment in a line: small-molecule binders of Shh protein, primary screen, biochemical, small-molecule microarray, 635/667 nm fluorescence (AID 1151).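 Further: Shh protein binding to compounds spotted on small-molecule microarray slides; score combines spot fluorescence intensity with signal-to-noise across triplicate slides.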 The conditions noted are these: small-molecule microarray binding, 635 nm fluorescence; higher = more signal.

Calls of active or inactive are those of the source. Unless noted, how the calls were made is not given here.

Chain of Focal adhesion kinase 1 (Homo sapiens) (Q05397 whole entry, looked up): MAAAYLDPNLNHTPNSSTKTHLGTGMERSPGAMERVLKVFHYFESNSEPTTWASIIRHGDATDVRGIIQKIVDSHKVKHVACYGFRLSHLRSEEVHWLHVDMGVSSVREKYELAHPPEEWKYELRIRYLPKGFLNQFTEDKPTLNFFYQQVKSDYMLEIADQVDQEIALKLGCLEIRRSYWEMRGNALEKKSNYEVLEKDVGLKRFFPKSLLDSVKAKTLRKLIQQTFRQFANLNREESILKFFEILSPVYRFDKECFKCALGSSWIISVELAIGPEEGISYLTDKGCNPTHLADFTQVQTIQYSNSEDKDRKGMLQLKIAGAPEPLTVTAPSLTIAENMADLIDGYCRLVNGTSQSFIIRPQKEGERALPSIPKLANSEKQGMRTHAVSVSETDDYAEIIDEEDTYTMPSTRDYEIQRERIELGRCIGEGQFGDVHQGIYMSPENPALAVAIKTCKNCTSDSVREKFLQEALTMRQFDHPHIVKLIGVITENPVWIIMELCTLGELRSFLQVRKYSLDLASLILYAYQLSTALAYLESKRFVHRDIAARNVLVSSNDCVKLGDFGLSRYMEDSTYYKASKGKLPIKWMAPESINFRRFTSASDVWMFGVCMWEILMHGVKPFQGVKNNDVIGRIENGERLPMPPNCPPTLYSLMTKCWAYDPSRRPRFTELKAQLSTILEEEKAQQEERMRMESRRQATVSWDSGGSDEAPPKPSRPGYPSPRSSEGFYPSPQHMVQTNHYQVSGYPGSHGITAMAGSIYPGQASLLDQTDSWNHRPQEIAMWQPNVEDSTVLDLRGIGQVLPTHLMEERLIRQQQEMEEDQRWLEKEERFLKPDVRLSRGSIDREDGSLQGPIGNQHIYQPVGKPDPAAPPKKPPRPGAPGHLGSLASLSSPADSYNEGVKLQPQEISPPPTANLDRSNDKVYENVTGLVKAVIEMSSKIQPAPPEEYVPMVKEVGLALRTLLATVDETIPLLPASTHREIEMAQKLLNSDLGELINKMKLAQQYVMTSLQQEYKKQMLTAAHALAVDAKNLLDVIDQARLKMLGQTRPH
Chain of Luciferin 4-monooxygenase (Photinus pyralis) (P08659 whole entry, looked up): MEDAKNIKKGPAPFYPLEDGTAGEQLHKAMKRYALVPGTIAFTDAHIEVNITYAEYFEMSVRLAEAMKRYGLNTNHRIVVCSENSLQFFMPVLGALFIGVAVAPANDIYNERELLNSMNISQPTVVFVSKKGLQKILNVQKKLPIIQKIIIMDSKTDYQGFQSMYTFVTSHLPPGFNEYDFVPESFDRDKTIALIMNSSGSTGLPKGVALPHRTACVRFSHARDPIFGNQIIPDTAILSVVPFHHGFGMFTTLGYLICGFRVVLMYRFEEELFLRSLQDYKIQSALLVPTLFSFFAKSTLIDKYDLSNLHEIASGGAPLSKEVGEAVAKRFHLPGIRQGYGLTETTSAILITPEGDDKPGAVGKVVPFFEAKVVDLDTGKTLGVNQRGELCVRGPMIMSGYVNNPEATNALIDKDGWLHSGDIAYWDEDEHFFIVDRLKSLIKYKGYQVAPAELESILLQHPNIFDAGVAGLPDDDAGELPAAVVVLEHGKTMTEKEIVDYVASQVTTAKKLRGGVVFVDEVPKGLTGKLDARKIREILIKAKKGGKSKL
Chain of Streptavidin (Streptomyces avidinii) (P22629 whole entry, looked up): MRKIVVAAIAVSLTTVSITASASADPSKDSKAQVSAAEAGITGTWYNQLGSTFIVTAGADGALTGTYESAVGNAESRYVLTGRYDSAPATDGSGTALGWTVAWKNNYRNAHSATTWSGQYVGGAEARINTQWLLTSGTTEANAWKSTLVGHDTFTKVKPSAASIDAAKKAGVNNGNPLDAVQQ
Chain of Follistatin (Homo sapiens) (P19883 whole entry, looked up): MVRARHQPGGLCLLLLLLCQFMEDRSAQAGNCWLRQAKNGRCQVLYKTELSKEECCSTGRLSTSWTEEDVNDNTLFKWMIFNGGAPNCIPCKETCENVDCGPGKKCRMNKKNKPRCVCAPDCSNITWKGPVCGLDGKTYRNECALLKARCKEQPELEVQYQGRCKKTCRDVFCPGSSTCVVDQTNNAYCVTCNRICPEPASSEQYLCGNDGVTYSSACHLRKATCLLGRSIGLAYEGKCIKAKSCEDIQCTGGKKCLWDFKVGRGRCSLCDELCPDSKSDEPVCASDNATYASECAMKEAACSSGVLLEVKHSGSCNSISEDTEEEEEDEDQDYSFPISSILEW
Chain of Fibroblast growth factor 2 (Homo sapiens) (P09038 whole entry, looked up): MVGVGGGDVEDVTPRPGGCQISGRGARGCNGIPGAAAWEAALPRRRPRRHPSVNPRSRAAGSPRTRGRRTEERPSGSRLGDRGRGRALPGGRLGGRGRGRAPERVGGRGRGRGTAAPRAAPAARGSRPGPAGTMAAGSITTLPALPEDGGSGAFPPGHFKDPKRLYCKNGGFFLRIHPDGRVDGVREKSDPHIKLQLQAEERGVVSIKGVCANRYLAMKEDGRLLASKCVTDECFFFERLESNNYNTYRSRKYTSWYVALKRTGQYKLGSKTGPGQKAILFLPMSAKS
Chain of Torsin-1A (Homo sapiens) (O14656 whole entry, looked up): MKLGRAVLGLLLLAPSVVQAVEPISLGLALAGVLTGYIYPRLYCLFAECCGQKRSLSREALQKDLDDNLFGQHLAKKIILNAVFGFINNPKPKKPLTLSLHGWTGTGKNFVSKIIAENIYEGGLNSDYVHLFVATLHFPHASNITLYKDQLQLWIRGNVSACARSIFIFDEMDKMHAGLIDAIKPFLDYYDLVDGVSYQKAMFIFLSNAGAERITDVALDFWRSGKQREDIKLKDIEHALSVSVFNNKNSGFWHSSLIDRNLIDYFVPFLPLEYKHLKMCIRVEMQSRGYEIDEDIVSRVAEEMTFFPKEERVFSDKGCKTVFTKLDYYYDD

Turning to `COc1ccc([Si](C)(C)[C@@H]2[C@@H](CCO)O[C@]3(C(=O)N(Cc4ccc(N5C(=O)c6cccc7cccc5c67)cc4)c4ccccc43)[C@H]2C)cc1`, the composite z-score in test [1] was -0.0225; in [2] it was -0.797; in [3], 0.138; in test [4], -0.518; in [5], -1.12; in test [6] it was -0.753. Besides, the composite z-score in the test on Lefty1 is -0.536; in [8] it was 0.397; in test [10], -0.404; in test [15] it was -0.376; in test [16], -0.0791; in the test with Torsin-1A (Homo sapiens) [17], -0.565. Moreover, the composite z-score in the test with Torsin-1A (Homo sapiens) [18] was -0.535; in test [19], 0.0554. Moreover, the z-score in [7] is 1.23; in test [9], -0.604 (inactive); in test [11] it was -6.09 (inactive); in test [12], -0.0686 (inactive); in [13], 4.11 (inactive); in test [14], 0.201 (inactive).
Turning to `C=C[C@H](C)[C@H](OC(=O)Nc1ccc(OC)cc1)c1ccc(O)c2ccccc12`, the composite z-score in test [1] is -0.732; in test [2], -0.337; in [3] it was -0.208; in [4] it was 0.604; in [5], 0.782; in [6] it was 0.39. Further, the composite z-score was 0.47 with Lefty1; 0.0411 in [8]; 0.107 in test [10]; -0.199 in test [15]; -0.128 in [16]; 0.822 in the test with Torsin-1A (Homo sapiens) [17]. Besides, the figures for the composite z-score (in the test with Torsin-1A (Homo sapiens) [18]; in test [19]) were 0.16 and 0.9, respectively. Besides, the z-score was -1.6 in test [7]; -3.78 (inactive) in test [9]; -3.55 (inactive) in test [11]; -0.156 (inactive) in [12]; 0.236 (inactive) in test [13]; 0.544 (inactive) in [14].
Consider `COc1ccc([Si](C)(C)[C@@H]2[C@@H](CC(=O)N3Cc4ccccc4C[C@H]3CO)O[C@]3(C(=O)N(Cc4cccc(N5C(=O)COc6ccccc65)c4)c4ccccc43)[C@H]2C)cc1`, for which the composite z-score in test [1] amounted to 1.16; in test [2], 1; in test [3], 0.261; in [4], 0.269; in test [5], 1.26; in [6], 1.76. Moreover, the composite z-score in the test on Lefty1 was 1.25; in test [8] it was 0.0948; in [10], -0.0857; in [15], 0.535; in test [16], -0.18; in the test with Torsin-1A (Homo sapiens) [17] it was 0.718. In addition, the composite z-score came out at 0.301 in the test with Torsin-1A (Homo sapiens) [18] and 1.57 in test [19]. For the same compound, the z-score in test [7] was -0.0295; in test [9], -0.438 (inactive); in test [11], -4.33 (inactive); in [12], -0.219 (inactive); in test [13], 3.56 (inactive); in test [14], -0.431 (inactive).
For `C=C(CCCC)/C(=C/C[C@@H](OC(=O)c1ccncc1)c1ccc(CO)o1)c1cc(C(=O)OC)ccc1OC`, the composite z-score was found to be 1.94 in test [1]; 1.23 in [2]; 0.129 in test [3]; 0.889 in test [4]; 1.16 in test [5]; 0.622 in test [6]. In addition, the composite z-score in the test on Lefty1 was 1.57; in [8], 1.18; in [10], 0.079; in test [15], 0.707; in [16], 0.027; in the test with Torsin-1A (Homo sapiens) [17], 0.394. Besides, the composite z-score was 1.23 in the test with Torsin-1A (Homo sapiens) [18] and 1.97 in [19]. Also, the z-score in test [7] was -0.108; in test [9], -3.31 (inactive); in test [11], -0.605 (inactive); in [12], 0.363 (inactive); in test [13], 6.18 (inactive); in test [14] it was 4.24 (inactive).
As to `[N-]=[N+]=Nc1ccccc1[C@@H]1OC(c2ccc(OCCCO)cc2)=N[C@]1(CCS(=O)(=O)c1ccccc1)C(=O)N1CCCCC1`, the composite z-score in test [1] came out at 2.13; in test [2], 1.23; in test [3] it was 0.539; in test [4], 0.998; in [5], 1.29; in test [6], 0.234. Also, the composite z-score was -0.0697 with Lefty1; 1.42 in [8]; 0.626 in test [10]; 1.45 in [15]; 0.453 in [16]; 1.09 with Torsin-1A (Homo sapiens) [17]. The composite z-score with Torsin-1A (Homo sapiens) [18] is 0.736; in [19] it was -0.394. In addition, the z-score in test [7] is -0.0343; in test [9], -9.85 (active); in [11] it was -2.42 (inactive); in test [12], 0.0668 (inactive); in [13] it was 1.43 (inactive); in [14], -0.642 (inactive).
